According to PubChem BioAssay:

How the values were obtained:
[1] = system: Human papillomavirus type 1a protein E7 (residues 44-93); assay: HPV1a E7 fragment binders on microarrays, primary screen, biochemical, small-molecule microarray, residues 44-93, 635 nm fluorescence (AID 1108); settings: small-molecule microarray binding, fluorescence 635 nm; higher = more signal;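 further: E7 fragment applied at 1 µg/mL in TBST for 1 h at 4 C; score combines spot fluorescence with its signal to noise ratio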
[2] = modulators of HCV replicon luciferase signal, primary screen, HCV replication inhibitor project, Huh7 cells, luciferase reporter (AID 1109); settings: 48 h, higher = more signal;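 further: huh7 hepatoma cells harbouring a luciferase neomycin HCV replicon reporter; luciferase luminescence as measure of HCV replicon replication; test concentration not given here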
[3] = molecular target: Left-right determination factor 2 (Homo sapiens) (UniProt O00292); assay: LEFTY2 binders on small-molecule microarrays, primary screen, biochemical, small-molecule microarray, 635 nm fluorescence scan (AID 1110); settings: LEFTY2 binding, higher = more signal
[4] = molecular target: Calmodulin-1 (Homo sapiens) (UniProt P0DP23); assay: CALM1 binders on microarrays, EGTA buffer, profiling panel, biochemical, small-molecule microarray, Cy5-labelled CALM1 (AID 1111); settings: Cy5-CALM1 binding fluorescence, higher = more signal;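 further: labelled calmodulin applied in Tris saline Tween buffer holding calcium plus EGTA and DTT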
[5] = molecular target: Calmodulin-1 (Homo sapiens) (UniProt P0DP23); assay: calcium-bound CALM1 binders on microarrays, profiling panel, artefact control for SMM control-protein annotation, biochemical, small-molecule microarray, Cy5-labelled CALM1, plus calcium (AID 1112); settings: Cy5-CALM1 binding fluorescence, higher = more signal;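 further: score merges spot fluorescence with signal to noise from triplicate slides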
[6] = small-molecule microarray binders of probe aWnt5a, primary screen, biochemical, biotinylated probe, 635/667 nm fluorescence (AID 1113); settings: higher = more signal;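 further: score merges 667 nm fluorescence intensity with signal-to-noise per printed feature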
[7] = small-molecule microarray binders of probe aShh, primary screen, biochemical, biotinylated probe, 635/667 nm fluorescence (AID 1114); settings: higher = more signal;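 further: probe is biotin-labelled aShh protein from a stem cell growth factor screen; measures binding of labelled protein to compounds printed on the slide; score merges feature fluorescence at 667 nm with signal-to-noise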
[8] = small-molecule microarray binders of probe aNog, primary screen, biochemical, biotinylated probe, 635/667 nm fluorescence (AID 1115); settings: higher = more signal;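 further: probe is biotinylated aNog protein used at 0.15 µg/mL for 1 h at 4 C; z-score combines 667 nm fluorescence of each spot with its signal to noise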
[9] = molecular target: Torsin-1A-interacting protein 1 (Homo sapiens) (UniProt Q5JTV8); assay: LAP1 binders from COS7 cell lysate, primary screen, small-molecule microarray, 635/667 nm fluorescence (AID 1116); settings: COS7-hLAP1 lysate binding, 635 nm fluorescence, higher = more signal
[10] = molecular target: Alpha-bungarotoxin (Bungarus multicinctus) (UniProt P60615); assay: alpha-bungarotoxin binders on microarray, profiling panel, artefact control for SMM control protein annotation, biochemical, small-molecule microarray, Alexa647 label, 635/667 nm fluorescence (AID 1117); settings: alpha-BTX-A647 binding fluorescence, higher = more signal
Alpha-bungarotoxin (Bungarus multicinctus), sequence (P60615 whole entry, looked up): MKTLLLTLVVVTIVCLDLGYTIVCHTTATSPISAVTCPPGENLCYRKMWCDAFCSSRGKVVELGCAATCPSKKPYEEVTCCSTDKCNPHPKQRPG

Torsin-1A-interacting protein 1 (Homo sapiens), sequence (Q5JTV8 whole entry, looked up): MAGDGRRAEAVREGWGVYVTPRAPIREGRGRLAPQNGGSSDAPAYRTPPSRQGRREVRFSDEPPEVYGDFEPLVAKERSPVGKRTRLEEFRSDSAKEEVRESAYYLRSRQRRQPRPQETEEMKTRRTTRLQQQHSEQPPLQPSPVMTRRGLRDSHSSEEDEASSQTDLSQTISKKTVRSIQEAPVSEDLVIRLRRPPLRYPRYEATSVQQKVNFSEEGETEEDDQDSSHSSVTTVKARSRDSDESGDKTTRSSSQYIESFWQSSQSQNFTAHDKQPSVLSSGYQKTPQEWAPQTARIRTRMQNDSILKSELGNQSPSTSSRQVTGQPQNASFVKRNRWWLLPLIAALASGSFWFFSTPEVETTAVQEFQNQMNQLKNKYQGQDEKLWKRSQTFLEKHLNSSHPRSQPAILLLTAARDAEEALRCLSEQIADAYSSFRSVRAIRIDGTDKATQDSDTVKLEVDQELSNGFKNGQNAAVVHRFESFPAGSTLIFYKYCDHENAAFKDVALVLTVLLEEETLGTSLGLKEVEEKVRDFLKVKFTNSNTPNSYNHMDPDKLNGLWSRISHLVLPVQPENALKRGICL
Left-right determination factor 2 (Homo sapiens), sequence (O00292 whole entry, looked up): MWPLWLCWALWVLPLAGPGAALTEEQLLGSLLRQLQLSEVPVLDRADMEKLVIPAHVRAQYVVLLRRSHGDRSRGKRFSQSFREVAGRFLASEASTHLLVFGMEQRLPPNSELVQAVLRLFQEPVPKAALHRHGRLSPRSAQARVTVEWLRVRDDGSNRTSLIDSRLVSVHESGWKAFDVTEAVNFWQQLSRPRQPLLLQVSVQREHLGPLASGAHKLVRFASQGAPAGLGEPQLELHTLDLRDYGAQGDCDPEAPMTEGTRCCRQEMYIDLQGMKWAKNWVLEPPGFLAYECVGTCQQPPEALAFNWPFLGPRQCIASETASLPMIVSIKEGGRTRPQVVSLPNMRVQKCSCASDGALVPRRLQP

| Structure (SMILES) | composite z-score [1] | z-score [2] | composite z-score [3] | composite z-score [4] | composite z-score [5] | composite z-score [6] | composite z-score [7] | composite z-score [8] | composite z-score [9] | composite z-score [10] |
| --- | --- | --- | --- | --- | --- | --- | --- | --- | --- | --- |
| O=C(NCC(O)CO)[C@@]1(Cc2ccccc2)N=C(c2ccc(OCCCO)cc2)O[C@H]1c1ccccc1 (stereo not given in full) | 0.546 | -0.99 | -1.13 | 2.01 | 1.36 | -0.241 | 0.334 | -0.57 | 2.48 | 1.77 |
| COCCOC(=O)N1C(=O)[C@@]2(c3cc(C#CCC(C(=O)OC)C(=O)OC)ccc31)[C@H](c1ccc(OCCO)cc1)N1[C@H](c3ccccc3)[C@H](c3ccccc3)OC(=O)[C@H]1[C@@H]2C(=O)NC[C@H](O)c1ccccc1 | 0.958 | -1.71 | 0.59 | 1.09 | -0.518 | -0.17 | -0.291 | -0.202 | 0.402 | 1.18 |
| C=CCOC(=O)[C@@H]1[C@H]2C(=O)O[C@H](c3ccccc3)[C@H](c3ccccc3)N2[C@H](c2ccc(OCCOC(=O)[C@H]3C[C@H]4C(=O)N[C@@H](CCCC[N+](C)(C)C)C(=O)N4[C@H]3c3cccc(OCCO)c3)cc2)[C@@]12C(=O)Nc1ccc(I)cc12 | 1.14 | -1.29 | 1.08 | 0.38 | -0.0134 | -0.091 | -0.153 | -0.033 | 0.896 | 0.642 |
| C=CCOC(=O)[C@@H]1[C@H]2C(=O)O[C@H](c3ccccc3)[C@H](c3ccccc3)N2[C@H](c2ccc(OCCOC(=O)[C@H]3C[C@H]4C(=O)N[C@@H](CC(C)C)C(=O)N4[C@H]3c3cccc(OCCO)c3)cc2)[C@@]12C(=O)Nc1ccc(I)cc12 | 1.44 | -1.34 | 0.697 | 0.896 | 0.163 | -0.0721 | 0.337 | 0.0852 | 0.921 | 2.52 |
| COCCOC(=O)N1C(=O)[C@@]2(c3ccccc31)[C@H](c1ccc(O)cc1)N1[C@H](c3ccccc3)[C@H](c3ccccc3)OC(=O)[C@H]1[C@@H]2C(N)=O | -1.11 | -0.823 | -0.827 | -0.284 | -0.0872 | -0.0256 | 0.0899 | -0.346 | -0.571 | -0.448 |
| NC(=O)NCC#Cc1ccc2c(c1)[C@]1(C(=O)N2)[C@H](c2ccccc2OCCO)N2[C@H](c3ccccc3)[C@H](c3ccccc3)OC(=O)[C@H]2[C@@H]1C(=O)N1CCCCCCC1 | 1.43 | -0.968 | 1.34 | 2.9 | 1.55 | 1.18 | 0.728 | 3.1 | 4.58 | 3.37 |
| COc1ccc([Si](C)(C)[C@@H]2[C@@H](CCO)O[C@]3(C(=O)N(Cc4cccc(N5CCCCC5=O)c4)c4ccccc43)[C@H]2C)cc1 | 1.34 | -5.14 | 0.34 | 1.08 | 0.415 | -0.0165 | -0.0626 | 0 | 0.702 | 0.836 |
| CCCC[C@H]1OB(O)C[C@H]2C1=C(COc1ccccc1)C[C@H]1C(=O)N(Cc3ccccc3)C(=O)[C@H]12 | 1.38 | -1.72 | 0.377 | 0.324 | -0.774 | -0.176 | -0.0709 | -0.273 | -0.0868 | 1.04 |
| O=C(NCc1ccccc1)[C@@H]1c2ccccc2C(=O)N(C2CCCCC2)[C@H]1c1ccc(CO)cc1 | 1.47 | -0.166 | -0.379 | -0.576 | -0.545 | -0.104 | -0.247 | -0.282 | 0.089 | -0.09 |
| COCCn1c(C(=O)N2CCCC2)cc2c1C[C@H]1CN(C(=O)c3ccccc3)[C@@](Cc3ccc(OC)cc3)(C(=O)OC)[C@@H]21 | 0.279 | -1.62 | -0.464 | 2.67 | 1.33 | 0.0365 | 0.21 | -0.401 | 3.21 | 0.626 |
| Cc1ccccc1/C=C/C=O | -1.54 | 0.19 | -0.615 | -0.559 | -0.161 | -0.172 | -0.154 | -0.41 | -0.23 | -0.465 |
| NC(=O)[C@]1(Cc2ccccc2)N=C(c2ccc(OCCCO)cc2)O[C@@H]1c1ccccc1 | 1.33 | -0.772 | -1.02 | 1.35 | 0.744 | -0.0398 | 0.409 | 1.42 | 1.51 | 1.23 |
| COC(=O)[C@@]1(Cc2ccccc2)[C@H]2c3cc(C(=O)N(C)C)n(Cc4ccccc4)c3C[C@H]2CN1C(=O)c1ccccc1 | 0.104 | -1.13 | -0.586 | 0.733 | 0.0453 | 0.3 | 1.63 | 0.837 | 0.706 | 0.273 |
| O=C1O[C@@H](c2ccccc2)[C@@H](c2ccccc2)N2[C@@H](c3ccc(O)cc3)[C@]3(C(=O)Nc4ccccc43)[C@@H](C(=O)NC[C@H](O)c3ccccc3)[C@H]12 | 1.13 | -0.427 | 0.091 | 0.843 | 0.713 | -0.0659 | -0.0232 | -0.0899 | 0.137 | 0.262 |
| [N-]=[N+]=NCc1ccccc1[C@@H]1OC(c2ccc(OCCCO)cc2)=N[C@]1(Cc1ccccc1)C(=O)O | 1.38 | -0.297 | -0.252 | 1.14 | 0.518 | -0.0479 | 0.0711 | -0.419 | 0.767 | 0.865 |
| CC(=O)NCCCC[C@@H]1NC(=O)[C@@H]2C[C@H](C(=O)NCCCCCC[N+](C)(C)C)[C@H](c3cccc(OCCO)c3)N2C1=O | 1.39 | 0.625 | 0.996 | -0.145 | -0.711 | 0.158 | 0.0181 | -0.0585 | 1.05 | 1.75 |
| C=C(/C(=C/C[C@@H](OC(=O)c1ccncc1)c1ccc(CO)o1)c1cc(C(=O)OC)ccc1OC)C(C)C | 0.838 | -2.03 | 0.512 | 0.224 | -0.0294 | -0.063 | 0.0893 | 0.107 | 0.815 | 0.582 |
| O=C1C2C=CC(C(O)c3ccc(Br)cc3)N(n3cnnc3)C2C(=O)N1Cc1ccccc1 (stereo not given) | 1.34 | -4.38 | 0.329 | -0.0714 | 0.182 | -0.0236 | -0.0827 | 0.205 | 0.465 | 0.942 |
| O=C1OCC=C[C@H]2OC34C=CCN(c5ccc(Cl)cc5)C(=O)[C@H]3N(CCCO)C(=O)[C@@H]4[C@@H]12 (stereo not given in full) | -0.0068 | -0.483 | -0.59 | -0.268 | 0.954 | -0.15 | -0.0769 | -0.345 | -0.0862 | -0.43 |
| C=C(COC)C(=O)CC[C@@H](OC(=O)c1ccccc1-c1ccccc1C(=O)O)c1ccc(CO)o1 | 0.512 | -4.48 | 1.01 | 1.63 | 0.417 | -0.256 | -0.34 | -0.251 | 0.709 | 0.206 |
| COCCCNC(=O)[C@@]1(Sc2ccc(C)cc2)CC(=O)N(Cc2ccccc2)[C@@H]1c1ccc(CO)cc1 | 0.0655 | -1.29 | -0.993 | -0.488 | -0.58 | -0.0221 | -0.0324 | 0.336 | -0.36 | -0.941 |
| C=C(CCCC)C(=O)CC[C@@H](OC(=O)c1ccccc1-c1ccccc1C(=O)O)c1ccc(CO)o1 | 0.776 | -0.705 | 0.584 | -0.213 | -0.483 | -0.0478 | 0.108 | -0.266 | 1.23 | -0.146 |
| COc1ccc([Si](C)(C)[C@@H]2[C@@H](CCO)O[C@]3(C(=O)N(Cc4ccc(N5C(=O)c6cccc7cccc5c67)cc4)c4ccccc43)[C@H]2C)cc1 | -1.27 | -4.81 | -0.983 | 0.424 | 1.09 | -0.154 | -0.16 | 0.094 | -0.164 | -0.0784 |
| O=C1NC(=O)C2C1C=CC(C(O)c1cccs1)N2Nc1ccccn1 (stereo not given) | 0.348 | 0.755 | 0.451 | 0.0761 | -0.576 | -0.096 | -0.214 | 0.0516 | 1.32 | 1.19 |
| CC1CC/C=C\[C@H]2OC34C=CCN(c5ccc6ccccc6c5)C(=O)[C@H]3N(CCCCCO)C(=O)[C@@H]4C2C(=O)O1 (stereo not given in full) | -2.21 | 0.324 | -1.64 | -0.827 | -0.16 | -0.141 | -0.214 | -0.119 | -1.16 | -1.28 |
| CCCC[C@@H]1C[C@H]1[C@@H](NC(=O)c1ccccc1)c1ccccc1 | 0.305 | -0.978 | -0.137 | -0.0221 | 0.635 | 0.298 | 0.121 | 2.11 | -0.192 | 0.012 |
